For this assay, the system named is MARK1. Particulars: concentration: 1 μM, replicates: in singlicate; n = 1.
As to `CC(C)(C)c1ccc2nccc(Nc3cccc(O)c3)c2c1` [GW856795], the “%Inh” value came to 9%.

`COc1cc2c(cc1OCCN1CCNCC1)ncc1c3ccc(C#N)cc3[nH]c21`: the “%Inh” value was 0%.

As for `COc1cc(Nc2nccc(-c3c(-c4cccc(NC(=O)c5c(F)cccc5F)c4)nn4ccccc34)n2)cc(OC)c1OC` [GSK323521], the “%Inh” value was 6%.

With `Cc1ccc(S(=O)(=O)Nc2ccc(Nc3nccc(Nc4cccc5[nH]ncc45)n3)cc2)cc1` [GSK581271], the “%Inh” value amounted to 0%.

Consider `CCc1ccc(-c2ccc3c(c2)-c2c(cnn2C)S(=O)(=O)N3C)cc1`, for which the “%Inh” value worked out at 0%.

As to `O=C(Nc1cccc(-c2nn3ncccc3c2-c2ccnc(Nc3ccccc3)n2)c1)c1c(F)cccc1F` [GSK198271], the “%Inh” value stood at 0%.

For the compound `Fc1ccc(-c2ncn(C3CCNCC3)c2-c2ccnc(Oc3ccc(-c4ccccc4)cc3)n2)cc1` [SB-245391], the “%Inh” value is given as 25%.

Turning to `CN(c1ccc(NC(=O)Nc2cc(C(F)(F)F)ccc2F)cc1)c1ccnc(Nc2ccc(S(N)(=O)=O)cc2)n1` [GW809893], the “%Inh” value stood at 7%.

`CC(=O)Nc1nc2cnc(Nc3cc(NC(=O)c4cccc(C5(C#N)CC5)c4Cl)ccc3C)nc2s1`: the “%Inh” value was found to be 1%.

Turning to `Cl.c1ccc(-c2ccc3c(Nc4ccc5[nH]ncc5c4)ccnc3c2)nc1` [GW440137], the “%Inh” value was determined as 0%.

Regarding `COc1cc(Nc2ncc3c(C)nc(-c4cc5ccccc5[nH]4)n3n2)cc(OC)c1OC` [GW869516], the “%Inh” value worked out at 16%.

In the case of `COC(=O)Nc1nc2ccc(Oc3ccc(NC(=O)Nc4cc(C(F)(F)F)ccc4F)cc3)cc2n1C.Cl` [GW692089], the “%Inh” value amounted to 0%.

`Nc1n[nH]c2cnc(-c3ccccc3)cc12` [SB-642124]: the “%Inh” value turned out to be 0%.

As for `COc1cc(Nc2nccc(N3CCC(NC(=O)Nc4cccc(C(C)=O)c4)C3)n2)cc(OC)c1OC` (stereo not shown) [GSK1379753], the “%Inh” value was determined as 0%.

For the compound `O=C(NC1CCN(c2ccnc(Nc3ccc(F)cc3)n2)C1)c1cc2ccccc2s1` (stereo not shown) [GSK1379716], the “%Inh” value is 0%.

Take `c1ccc(-c2cnc3nccnn23)cc1` [AH20685]: the “%Inh” value turned out to be 0%.

For the compound `Nc1ncnc2c1nc(-c1ccccc1)n2-c1ccccc1` [SKF-97293], the “%Inh” value stood at 27%.

As to `CN(C)Cc1ccc(-c2ccc3c(Nc4ccc(Oc5ccccn5)cc4)ccnc3c2)o1` [GW567148], the “%Inh” value came out at 2%.

In the case of `COc1cc(Nc2nccc(N3CCC(NC(=O)c4cc5ccccc5s4)C3)n2)cc(OC)c1OC` (stereo not shown) [GSK1379760], the “%Inh” value was 7%.

As for `Cl.Cl.NCC(NCc1ccc(-c2ccnc3[nH]ccc23)s1)c1ccccc1` (stereo not shown) [GSK1321565], the “%Inh” value came out at 0%.

Take `Cl.NC(=O)c1cccc(Nc2nccc(Nc3ccc(Oc4c(Cl)cccc4Cl)c(Cl)c3)n2)c1` [GW659009]: the “%Inh” value is 0%.

Turning to `O=C(Nc1ccccc1F)NC1CCN(c2ccnc(Nc3ccc(F)cc3)n2)CC1` [GSK1379800], the “%Inh” value was found to be 0%.

Turning to `Cc1ccc(C(=O)N2CC[C@@H](O)C2)cc1-n1c(C)cc(OCc2ccc(F)cc2F)c(Br)c1=O`, the “%Inh” value was found to be 0%.

`CN(C)S(=O)(=O)c1cc(-c2ccc3nccc(-c4cccc(S(N)(=O)=O)c4)c3c2)cnc1N` [GSK1669921]: the “%Inh” value is on record as 0%.

With `O=c1[nH]cc(-c2ccc(N3CCOCC3)cc2)c2sc(-c3cn[nH]c3)cc12` [GSK2276055], the “%Inh” value is recorded as 0%.

Consider `CCCCc1nn2ncccc2c1-c1ccnc(Nc2ccc(N3CCN(C)CC3)cc2)n1` [GW684941], for which the “%Inh” value is recorded as 0%.

As for `O=C(Nc1cccc(-c2nn3ccccc3c2-c2ccnc(Nc3cccc(F)c3)n2)c1)c1c(F)ccc(F)c1Cl` [GSK357952], the “%Inh” value is 0%.

Regarding `c1ccc(-c2n[nH]cc2Nc2ccnc3ccccc23)nc1` [GW694077], the “%Inh” value worked out at 0%.

On to `COc1cc(Nc2nccc(-c3c(-c4cccc(NC(=O)c5c(F)cccc5F)c4)nn4ncccc34)n2)cc(OC)c1OC` [GSK327238], for which the “%Inh” value turned out to be 53%.

In the case of `COc1cccc(C(=O)Nc2cccc(Oc3ccc4nc(NC(=O)C5CC5)cn4n3)c2)c1`, the “%Inh” value is recorded as 17%.

In the case of `COCCOCCOc1cc2ncc3c4ccc(C#N)cc4[nH]c3c2cc1OC`, the “%Inh” value worked out at 0%.

On to `Nc1ncc(-c2ccc3nccc(-c4ccncc4)c3c2)cc1S(=O)(=O)N1CCOCC1` [GSK1627798], for which the “%Inh” value came to 0%.

Consider `Cc1cccc(NC(=O)Nc2ccc(Oc3ncnc4ccn(C)c34)cc2)c1`, for which the “%Inh” value was determined as 0%.

On to `CN1CCN(Cc2cccc(-c3ccc4c(Nc5ccc(Oc6ccccc6)cc5)ccnc4c3)c2)CC1` [GW578342], for which the “%Inh” value was 0%.

In the case of `COc1cccc(C2=C(Nc3ccc(Cl)c(C(=O)O)c3)C(=O)NC2=O)c1` [SB-390769], the “%Inh” value was 0%.

As to `COc1ccc(Nc2nccc(NCCNC(=O)c3cc4ccccc4s3)n2)cc1` [GSK1379896], the “%Inh” value is recorded as 0%.

In the case of `COc1ccc(CNC(=O)NC2CCN(c3ccnc(Nc4ccc(F)cc4)n3)CC2)cc1` [GSK1379788], the “%Inh” value is reported as 0%.

The record behind these values is PMC5540273 (PLoS ONE, 2017).
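Also: KINOMEscan kinase panel screen.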
